Test results taken from the supplement of paper PMC3334620.
The full ranking holds about 33,000 sequences; the median of “E-score (-0.5 to 0.5)” is about -0.017, and the highest 2% start at about 0.3. This excerpt belongs to a sample that is enriched for the highest values.

target: T1, Sut1 (UniProt P53032); assay: PBM E-score (8-mer binding enrichment) (E-score (-0.5 to 0.5)); higher = stronger / more preferred TF binding; settings: protein concentration: 200 nM; construct: GST-full length
T1 sequence: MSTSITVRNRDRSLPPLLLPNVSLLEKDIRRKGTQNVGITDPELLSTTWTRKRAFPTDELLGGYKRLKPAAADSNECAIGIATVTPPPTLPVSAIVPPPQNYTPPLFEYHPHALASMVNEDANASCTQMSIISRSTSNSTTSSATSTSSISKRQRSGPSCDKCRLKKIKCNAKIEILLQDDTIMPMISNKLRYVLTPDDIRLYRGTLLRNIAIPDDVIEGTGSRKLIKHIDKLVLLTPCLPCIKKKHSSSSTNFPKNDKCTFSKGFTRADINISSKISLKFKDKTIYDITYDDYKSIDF
Method in brief: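 Universal all-10-mer Agilent arrays, fresh or stripped once, were converted to double-stranded form by primer extension. GST-tagged yeast transcription factors from PURExpress in vitro transcription/translation, full-length or DNA-binding domain only, were applied at about 100-200 nM and detected with fluorescent anti-GST. After masliner normalisation, the Universal PBM Analysis Suite scored each ungapped eight-base word together with its reverse complement by E-score.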

Sequence | PBM E-score
CCGGAAAG | 0.276
AGGAAAGG | -0.294
CTCCGTGA | 0.407
CCTTCGAC | -0.232
ACTTATAT | 0.325
CGACTTGA | 0.06
ACAACTCA | 0.13
CTTTCGGC | 0.0219
GCGCTTGA | 0.0596
CAATCTCG | -0.097
GACGGAGC | 0.231
AATATTAT | 0.319
TCCCGGAA | 0.228
GTCTCGAA | -0.159
AATCGGGC | -0.0945
AAAACGGA | 0.244
TCCGGACA | 0.415
AAGTTGTA | 0.0914
ACGGAGGC | -0.0143
GAATGATA | 0.259
ATGGAGTA | 0.179
ACGGTCTA | -0.0922
ATGGTGTC | -0.14
ATAATAAA | 0.339
GTTTGGCA | -0.0612

Sequence | PBM E-score
CGGTGCAA | -0.00847
AGACGGAA | 0.0433
CCGGACTC | 0.476
AAATTCCG | 0.337
ATTCTCCG | 0.409
GGTTCGGA | 0.423
ACTTAGCC | -0.129
CGAACTCA | -0.0187
TAATGAAA | 0.154
ACTGCAAG | -0.0394
AAGAAAAT | 0.257
GTCCCCGA | 0.066
CTCGGAGC | 0.389
AAAACTTG | 0.143
AGGTCCGC | 0.286
ACGGGTGA | -0.0761
GCTTCGCA | -0.197
CGAGTATA | 0.0489
TATTAATA | 0.167
TAACTCCA | 0.143
ATTTTTAA | 0.249
AGGATACT | -0.0531
CTCGCCAG | -0.204
AAATATTT | 0.31
ACGGAACA | 0.229

Sequence | PBM E-score
CCTGCTAC | -0.0632
AGTCCGTA | 0.445
CTACAAAC | 0.0828
ACCTCTAG | -0.0682
AAACCTAT | 0.123
GGAGCGTA | 0.0804
AGTGGCCA | -0.202
ACATCGCA | -0.067
ATCAAGAG | 0.117
GAGAATGC | 0.0169
TAATCGCA | -0.0128
TACCGGTA | 0.0972
GGGACTGA | -0.185
GAAATTGC | -0.0449
ATTCCCTC | -0.233
CACTTTGC | 0.0519
CACCGGTA | -0.12
CGGACCTA | 0.42
CGGAGCAA | 0.311
AGACGGAT | 0.0639
CCAGTCCG | 0.222
ATCACGGG | -0.0946
TGTCTGAA | 0.0592
ATAATATA | 0.301
GCTCCGCC | 0.0486

Sequence | PBM E-score
GTTTAAAA | 0.19
CCTTCGCA | -0.178
AAGTCCAT | 0.0246
AAACCGGC | 0.0626
CGCCGTAG | 0.0361
CCAGGGTC | -0.265
CGGACTAC | 0.464
CTGAGCGA | -0.162
CACCGGCC | -0.231
ATGTTGGC | -0.0785
GCACCGTA | 0.0972
CAATATCA | 0.188
CCACCCCA | -0.221
CCCGGACA | 0.354
AACGGACC | 0.191
GCATCGTA | -0.0143
AATTTTAA | 0.295
ATCCCAAT | 0.0805
ATTAAATA | 0.315
ATAGCCCC | -0.325
AATTTCCG | 0.257
CGCACATC | -0.156
TAATAATA | 0.282
ACAACGGA | 0.335
AGAGTCTG | -0.236

Sequence | PBM E-score
AAAACTCT | 0.0523
TCCTTCGA | 0.11
ACATCGGA | 0.351
GTTTCGGA | 0.334
GGACTTAA | 0.326
CGCCGTTC | -0.157
CAACCGGA | 0.338
TATGAACA | 0.0917
CAAGGCCC | -0.132
GGCTCCCA | -0.12
GAACTGTC | 0.00324
AAGCAGAG | -0.037
ATAATAAT | 0.295
ATATAAGC | 0.0532
ATCCGAAG | 0.101
CGTTCGGA | 0.385
AGATATAT | 0.301
CACCGTGC | -0.263
ATCCGCAC | -0.0365
TCCGAGCA | 0.307
CGGAGTAC | 0.487
GTCAAGAA | 0.108
TGTGGCAA | -0.0604
CCCCGGCA | 0.0139
CGTTAAGC | 0.125

Sequence | PBM E-score
GATTCCCA | -0.188
GGGAATAC | -0.0577
AGAACTCC | 0.31
ACCAACGT | 0.00237
CACCCACG | -0.0788
TAGCCGGA | 0.282
AGTATCGG | 0.176
ACTAAAAA | 0.353
CGGAGATA | 0.458
ACTCCACT | -0.144
GCCGAGGA | 0.1
ACGTGGTG | -0.133
CCCATATC | -0.043
ATCCGGAG | 0.414
ATGATCGC | -0.106
ATTAATGA | 0.267
AAAAGGCA | 0.114
ATCAATTG | 0.197
CGTCCGTA | 0.0823
AAACAAAC | 0.165
CAACCCCG | 0.355
GATCGGGC | -0.0436
AGCGGACA | 0.107
ATCGGAGA | 0.416
ATCATACG | 0.157

Sequence | PBM E-score
AATTATTC | 0.317
AGCCCGGA | 0.341
CCCCGTAA | 0.0974
AAGCTCTC | -0.127
ACCTTCGG | 0.147
AGGAGTCA | 0.0481
GTCTATCA | 0.101
TATTCGAA | 0.0804
GGCTTTCA | 0.0417
GCTTCCGA | 0.303
CCCCCGAA | -0.0826
GCGGAGCC | 0.113
CAGGTGGC | -0.219
CGGAGACG | 0.204
GGTTTATA | 0.0479
AGCATTGA | -0.0961
CGAGTTTA | 0.0867
GATTATTA | 0.229
AATCCGGC | -0.0834
AACTCGGG | -0.135
GCCACTCA | -0.126
AACTACAT | 0.141
